Test results taken from PubChem BioAssay.
Active and inactive are the calls of the source. Unless noted, no rule for the calls is given here.

Tests used:
[1] = tested on: Wnt5a (protein binding on small-molecule microarray); assay: Wnt5a binders on small-molecule microarray, primary screen, biophysical, 635/667 nm fluorescence (AID 1142); conditions: 635 nm fluorescence, higher = more signal;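 also: fluorescence read at 667 nm with signal to noise per printed feature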
[2] = cell viability in Huh7 cells, primary screen, cytotoxicity control for HCV replication inhibitor project, CellTiter-Glo luminescence, basal, 48 h (AID 1143); conditions: Huh7 HCV replicon, higher = more signal, called active from +8 up or from −8 down;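 also: Huh7 hepatoma cells carrying a hepatitis C replication reporter with no stimulus; test concentration not given here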
[3] = P. aeruginosa biofilm formation inhibitors, primary screen, PAO1 strain, BacTiter-Glo luminescence, LB-PBS (AID 1144); conditions: 12 h, higher = more signal
[4] = CREB reporter modulators without forskolin, primary screen, cell-based, PC12, CRE-LacZ reporter, unstimulated (AID 1145); conditions: no forskolin, luminescence, 4.5 h, higher = more signal, called active from +8 up or from −8 down
[5] = CREB reporter modulators under forskolin, primary screen, cell-based, PC12, CRE-LacZ reporter, forskolin-stimulated (AID 1146); conditions: luminescence, 4.5 h, higher = more signal, called active from +8 up or from −8 down;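 also: PC12 cells with 6xCRE LacZ reporter stimulated by forskolin 10 µM; beta-galactosidase reporter signal reflecting CREB driven transcription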
[6] = biological target: Streptavidin (Streptomyces avidinii) (UniProt P22629); assay: streptavidin binders on small-molecule microarray, primary screen, artefact control for SMM compound annotation, biophysical, 635/667 nm fluorescence (AID 1147); conditions: streptavidin binding, higher = more signal;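 also: signal reflects streptavidin binding to arrayed compounds as a control protein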
[7] = small-molecule binders of probe aInhba, primary screen, biochemical, small-molecule microarray, 635/667 nm fluorescence (AID 1148); conditions: higher = more signal;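 also: score merges 667nm spot fluorescence with signal-to-noise for antibody binding to printed compounds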
Torsin-1A (Homo sapiens) [8] = biological target: Torsin-1A (Homo sapiens) (UniProt O14656); assay: torsin A binders from cell lysate, primary screen, small-molecule microarray, wild-type, 635/667 nm (AID 1149); conditions: COS7 hTOR1A-WT lysate, 635 nm fluorescence, higher = more signal
Torsin-1A (Homo sapiens) [9] = biological target: Torsin-1A (Homo sapiens) (UniProt O14656); assay: small-molecule binders of mutant TOR1A in lysate, primary screen, cell lysate, small-molecule microarray, COS7 lysate, 635/667 nm fluorescence (AID 1150); conditions: COS7 hTOR1A mutant lysate, 635 nm fluorescence, higher = more signal;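 also: score pools 667 nm emission and signal to noise measuring lysate protein binding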
[10] = tested on: Sonic hedgehog protein (Shh); assay: small-molecule binders of Shh protein, primary screen, biochemical, small-molecule microarray, 635/667 nm fluorescence (AID 1151); conditions: small-molecule microarray binding, 635 nm fluorescence; higher = more signal;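 also: Shh protein binding to compounds spotted on small-molecule microarray slides; score combines spot fluorescence intensity with signal-to-noise across triplicate slides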

Chain of Streptavidin (Streptomyces avidinii) (P22629 whole entry, looked up): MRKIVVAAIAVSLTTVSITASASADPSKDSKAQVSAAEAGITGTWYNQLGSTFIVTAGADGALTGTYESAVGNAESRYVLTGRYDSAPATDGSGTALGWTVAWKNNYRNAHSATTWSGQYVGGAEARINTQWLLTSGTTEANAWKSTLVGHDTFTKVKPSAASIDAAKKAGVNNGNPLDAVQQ
Chain of Torsin-1A (Homo sapiens) (O14656 whole entry, looked up): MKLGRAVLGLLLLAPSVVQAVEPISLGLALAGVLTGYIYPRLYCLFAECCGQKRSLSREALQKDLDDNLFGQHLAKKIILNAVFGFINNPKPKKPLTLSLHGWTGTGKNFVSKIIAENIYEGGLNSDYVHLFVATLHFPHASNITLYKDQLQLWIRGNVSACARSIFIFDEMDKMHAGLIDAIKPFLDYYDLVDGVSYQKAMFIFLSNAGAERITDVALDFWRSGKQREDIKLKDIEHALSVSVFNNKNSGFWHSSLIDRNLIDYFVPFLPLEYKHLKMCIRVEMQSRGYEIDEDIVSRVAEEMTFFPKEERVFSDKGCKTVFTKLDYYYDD

Row | SMILES | composite z-score [1] | z-score [2] | z-score [3] | z-score [4] | z-score [5] | composite z-score [6] | composite z-score [7] | composite z-score (Torsin-1A (Homo sapiens) [8]) | composite z-score (Torsin-1A (Homo sapiens) [9]) | composite z-score [10]
1 | COCCOC(=O)N1C(=O)[C@@]2(c3cc(C#CCC(C(=O)OC)C(=O)OC)ccc31)[C@H](c1ccccc1OCCO)N1[C@H](c3ccccc3)[C@H](c3ccccc3)OC(=O)[C@H]1[C@@H]2C(=O)N1CCc2cc(OC)c(OC)cc2C1 | -0.184 | -3.42 (inactive) | -1.52 (inactive) | -1.42 (inactive) | -1.16 (inactive) | 0.226 | -0.0774 | 0.298 | 0.619 | 1.88
2 | COCCOC(=O)N1C(=O)[C@@]2(c3cc(C#CC4=CCCCC4)ccc31)[C@H](C(=O)N1CCc3cc(OC)c(OC)cc3C1)[C@H]1C(=O)O[C@H](c3ccccc3)[C@H](c3ccccc3)N1[C@@H]2c1ccccc1OCCO | 0.192 | -1.3 (inactive) | 0.597 (inactive) | 0.0736 (inactive) | -1.14 (inactive) | 0.154 | 0.0939 | 0.198 | 0.274 | 2.05
3 | [N-]=[N+]=NCc1ccccc1C[C@]1(C(=O)O)N=C(c2ccc(OCCCO)cc2)O[C@H]1c1ccccc1CN=[N+]=[N-] | -0.0602 | -1.42 (inactive) | -0.046 (inactive) | 2.87 (inactive) | 2.69 (inactive) | 1.66 | 0.0342 | 0.171 | 0.48 | -0.0214
4 | CCOC(=O)C[C@H]1[C@H](OC(=O)c2ccc(-c3ccccc3)cc2)[C@@H](NC(=O)c2ccc3ccccc3c2)c2cc(OCCCO)ccc2N1C(=O)Cc1ccc(OC)cc1 | 0.266 | 0.359 (inactive) | -0.599 (inactive) | -1.01 (inactive) | 0.809 (inactive) | -0.0829 | -0.0954 | 0.0044 | -0.497 | -0.0004
5 | NCCCCCNC(=O)[C@H]1C[C@H]2C(=O)NCC(=O)N2[C@H]1c1cccc(OCCO)c1 | 0.584 | 0.241 (inactive) | -0.147 (inactive) | -1.08 (inactive) | 0.0161 (inactive) | 0.579 | -0.144 | 0.483 | 0.727 | 2.01
6 | COC(=O)C(CC#Cc1ccc2c(c1)[C@]1(C(=O)N2)[C@H](C(=O)NC[C@H](O)c2ccccc2)[C@H]2C(=O)O[C@H](c3ccccc3)[C@H](c3ccccc3)N2[C@@H]1c1ccc(OCCO)cc1)C(=O)OC | 1.08 | -1.02 (inactive) | -0.419 (inactive) | 0.0653 (inactive) | -0.291 (inactive) | 2.55 | 0.859 | 1.69 | 1.09 | 1.6
7 | CN1C=C(C(=O)OCCS(C)(=O)=O)C(C(=O)OCCS(C)(=O)=O)=CC(CCCO)=CC1C1CC1 (stereo not given) | -0.102 | -0.134 (inactive) | -0.483 (inactive) | -0.844 (inactive) | -0.657 (inactive) | 0.207 | -0.128 | -0.0089 | 0.344 | 0.501
8 | Cc1ccc([C@H]2[C@H](C(=O)O)[C@H](Sc3ccccc3)[C@@H](C(C)C)N2S(=O)(=O)c2ccc(C)cc2)cc1 | 0.378 | -2.04 (inactive) | 0.766 (inactive) | -0.676 (inactive) | -0.728 (inactive) | 0.93 | -0.231 | 0.495 | 0.612 | -0.861
9 | [N-]=[N+]=NCc1ccccc1[C@@H]1OC(c2ccc(OCCCO)cc2)=N[C@]1(Cc1ccccc1N=[N+]=[N-])C(=O)NCc1ccccc1 | 0.378 | -3 (inactive) | -0.433 (inactive) | -0.193 (inactive) | -1.02 (inactive) | 0.942 | -0.0006 | 0.819 | 0.191 | 1.51
10 | CCOC(=O)C1=CCC(C(C)(C)C)N(S(=O)(=O)c2ccc(C)cc2)C1 (stereo not given) | 0.858 | -4.52 (inactive) | 1.19 (inactive) | 0.883 (inactive) | 0.639 (inactive) | 1.6 | -0.0933 | 0.881 | 1.67 | 0.722
11 | CCOC(=O)C1=CCC(c2ccc([N+](=O)[O-])cc2)N(S(=O)(=O)c2ccc(C)cc2)C1 (stereo not given) | 0.0898 | -3.94 (inactive) | 0.203 (inactive) | 0.687 (inactive) | 0.264 (inactive) | 0.653 | 0.111 | 0.242 | 0.103 | -0.377
12 | CC(C)NC(=O)[C@@H]1c2ccccc2C(=O)N(Cc2ccccc2)[C@H]1c1ccc(CO)cc1 | -0.0365 | -0.0084 (inactive) | -0.0818 (inactive) | 0.0279 (inactive) | 0.669 (inactive) | -0.501 | 0.0345 | -0.124 | -0.744 | 0.495
13 | O=C1N(CCS(=O)(=O)c2ccccc2)Cc2ccccc2[C@H]2OC(c3ccc(OCCCO)cc3)=N[C@@]12CCS(=O)(=O)c1ccccc1 | 1.05 | -1.07 (inactive) | -0.447 (inactive) | 0.881 (inactive) | -1.33 (inactive) | 0.421 | 0.0831 | 0.307 | -0.0941 | 0.806
14 | CCOC(=O)C[C@H]1[C@H](OC(=O)Cc2ccc3c(c2)OCO3)[C@@H](NC(=O)C2CCCCC2)c2cc(OCCCO)ccc2N1C(=O)Cc1ccc(OC)cc1 | 0.142 | -1.15 (inactive) | -0.0589 (inactive) | 6.93 (inactive) | -0.943 (inactive) | 0.219 | 0.0301 | 0.146 | 0.511 | 0.541
